What all share (conditions): compound concentration in added solution (µM; 5 µl added to 20 µl cells): 10; 18 h
Assay [1] relates to A431. The assay can be described thus: LBPA endosome anti-LBPA integrated intensity (sum per cell), Z-score; higher = more LBPA staining. The essentials:
(§1)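 Four 20× images per well were taken of HeLa MZ or A431 cells that had been seeded at 3,500 per well in 20 µl onto 5 µl of 10 µM compound solution in duplicate 384-well imaging plates. Before imaging, cells were incubated 18 h, fixed in 4% PFA and stained with 6C4 anti-LBPA antibody, filipin, propidium iodide and CellTracker green. Values are Z-scores normalised in AcuityXpress from MetaXpress-derived per-cell integrated LBPA or filipin intensity, either whole-cell or within LBPA endosomes.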

Assay [2] relates to HeLa MZ. The assay is described as above. The method in brief:
as §1

Assay [3] has as its system A431. The assay can be described thus: whole-cell filipin (free cholesterol) integrated intensity, Z-score; higher = more cholesterol staining. The method in brief: as §1
The test system of assay [4] is HeLa MZ. The assay is described as above. The essentials:
as §1

Assay [5] concerns A431. The assay can be described thus: filipin (cholesterol) integrated intensity within LBPA endosomes, Z-score; higher = more cholesterol in LBPA endosomes. The essentials: as §1
Assay [6] deals with HeLa MZ. The description is as above. The method in brief: as §1

Each structure is given as a SMILES string. Structures can show the parent of a compound that is named as a salt.

In the case of `CC(=O)NS(=O)(=O)c1ccc(N)cc1` [Sulfacetamide sodic hydrate], the “LBPA endosome anti-LBPA integrated intensity (z-score)” value was -0.453 in the assay with A431 [1] and -0.433 in the assay on HeLa MZ [2]. Moreover, the “whole-cell filipin (z-score)” value was -0.701 in the assay with A431 [3] and -0.53 in the assay on HeLa MZ [4]. Also, the “filipin (z-score)” value was -0.475 with A431 [5] and -0.628 in the assay with HeLa MZ [6].
For `O=C(O)Cc1cc(I)c(Oc2ccc(O)c(I)c2)c(I)c1` [Tiratricol, 3,3',5-triiodothyroacetic acid], the results for the “LBPA endosome anti-LBPA integrated intensity (z-score)” value in the assay on A431 [1] and in the assay on HeLa MZ [2] were -0.369 and 0.145, respectively. In addition, the “whole-cell filipin (z-score)” value is -0.472 in the assay with A431 [3] and -0.883 with HeLa MZ [4]. Moreover, the “filipin (z-score)” value in the assay with A431 [5] is -0.548; in the assay with HeLa MZ [6] it was -0.66.
In the case of `CC[C@H](C)C(=O)O[C@H]1C[C@H](O)C=C2C=C[C@H](C)[C@H](CC[C@@H](O)C[C@@H](O)CC(=O)O)[C@H]21` [Pravastatin], the “LBPA endosome anti-LBPA integrated intensity (z-score)” value in the assay on A431 [1] stood at 1.48; in the assay on HeLa MZ [2], 0.0503. The “whole-cell filipin (z-score)” value in the assay with A431 [3] is -0.289; in the assay on HeLa MZ [4], -0.634. Besides, the results for the “filipin (z-score)” value in the assay on A431 [5] and with HeLa MZ [6] were 0.0167 and -0.441, respectively.
For the compound `CCOC(=O)c1ccc(N)cc1` [Benzocaine], the “LBPA endosome anti-LBPA integrated intensity (z-score)” value with A431 [1] was -0.607; with HeLa MZ [2], -1.32. Moreover, the “whole-cell filipin (z-score)” value was -0.4 with A431 [3] and -0.36 in the assay with HeLa MZ [4]. Further, the entries for the “filipin (z-score)” value with A431 [5] and with HeLa MZ [6] were -0.613 and -0.643, respectively.
Regarding `CC(=O)c1ccc2c(c1)N(CCCN1CCC(CCO)CC1)c1ccccc1S2` [Piperacetazine], the “LBPA endosome anti-LBPA integrated intensity (z-score)” value was determined as 4.58 with A431 [1] and 1.54 in the assay on HeLa MZ [2]. Further, the entries for the “whole-cell filipin (z-score)” value in the assay with A431 [3] and in the assay on HeLa MZ [4] were 2.51 and 1.35, respectively. The “filipin (z-score)” value stood at 3.1 with A431 [5] and 3.21 with HeLa MZ [6].
On to `Nc1ncnc2c1ncn2[C@@H]1O[C@H](CO)[C@@H](O)[C@@H]1O` [Vidarabine], for which the “LBPA endosome anti-LBPA integrated intensity (z-score)” value was -0.521 in the assay on A431 [1] and 0.0226 in the assay on HeLa MZ [2]. Further, the “whole-cell filipin (z-score)” value with A431 [3] is -0.393; with HeLa MZ [4], 0.669. The “filipin (z-score)” value in the assay with A431 [5] is -0.496; in the assay on HeLa MZ [6], -0.54.
For the compound `C[N+](C)(CCOc1ccccc1)Cc1ccccc1.O=C([O-])c1cc2ccccc2cc1O` [Bephenium hydroxynaphthoate], the results for the “LBPA endosome anti-LBPA integrated intensity (z-score)” value in the assay on A431 [1] and in the assay with HeLa MZ [2] were -0.418 and 0.146, respectively. Further, the entries for the “whole-cell filipin (z-score)” value with A431 [3] and in the assay with HeLa MZ [4] were -0.383 and -0.145, respectively. In addition, the “filipin (z-score)” value in the assay on A431 [5] was -0.456; with HeLa MZ [6], -0.371.
On to `CC(=O)OCC(=O)[C@@]1(O)CC[C@H]2[C@@H]3CCC4=CC(=O)CC[C@]4(C)[C@H]3[C@@H](O)C[C@@]21C` [Cortisol acetate], for which the “LBPA endosome anti-LBPA integrated intensity (z-score)” value with A431 [1] was -0.325; with HeLa MZ [2], -0.845. The “whole-cell filipin (z-score)” value with A431 [3] is -0.384; with HeLa MZ [4] it was -0.119. Further, the results for the “filipin (z-score)” value in the assay with A431 [5] and in the assay on HeLa MZ [6] were -0.306 and -0.404, respectively.
As to `Cc1c(C)c2c(c(C)c1O)CCC(C)(C(=O)O)O2` (stereo not drawn) [Trolox], the “LBPA endosome anti-LBPA integrated intensity (z-score)” value is -0.472 in the assay with A431 [1] and 0.342 with HeLa MZ [2]. In addition, the entries for the “whole-cell filipin (z-score)” value with A431 [3] and with HeLa MZ [4] were -0.624 and 0.128, respectively. The “filipin (z-score)” value is -0.552 in the assay with A431 [5] and -0.401 in the assay with HeLa MZ [6].
Regarding `CCCc1nc2c(C)cc(-c3nc4ccccc4n3C)cc2n1Cc1ccc(-c2ccccc2C(=O)O)cc1` [Telmisartan], the “LBPA endosome anti-LBPA integrated intensity (z-score)” value with A431 [1] was -0.132; in the assay on HeLa MZ [2], 0.924. Further, the “whole-cell filipin (z-score)” value was determined as 0.0869 in the assay on A431 [3] and 0.281 in the assay on HeLa MZ [4]. Further, the “filipin (z-score)” value was -0.34 with A431 [5] and -0.264 in the assay on HeLa MZ [6].
As for `O=C(O)c1ccccc1C(=O)Nc1ccc(S(=O)(=O)Nc2nccs2)cc1` [Phthalylsulfathiazole], the “LBPA endosome anti-LBPA integrated intensity (z-score)” value in the assay on A431 [1] was -0.455; in the assay with HeLa MZ [2], -0.249. Also, the “whole-cell filipin (z-score)” value with A431 [3] was -0.41; in the assay on HeLa MZ [4], -0.101. Further, the “filipin (z-score)” value with A431 [5] was -0.471; in the assay on HeLa MZ [6], -0.557.
Consider `CNNCc1ccc(C(=O)NC(C)C)cc1` [Procarbazine hydrochloride], for which the “LBPA endosome anti-LBPA integrated intensity (z-score)” value in the assay with A431 [1] was -0.593; with HeLa MZ [2] it was -1.08. For the same compound, the figures for the “whole-cell filipin (z-score)” value in the assay with A431 [3] and in the assay on HeLa MZ [4] were -0.286 and -0.325, respectively. Moreover, the “filipin (z-score)” value in the assay on A431 [5] is -0.487; in the assay on HeLa MZ [6] it was -0.664.
With `CCC1=C(C)CN(C(=O)NCCc2ccc(S(=O)(=O)NC(=O)N[C@H]3CC[C@H](C)CC3)cc2)C1=O` [Glimepiride], the figures for the “LBPA endosome anti-LBPA integrated intensity (z-score)” value with A431 [1] and in the assay on HeLa MZ [2] were -0.623 and -0.491, respectively. Also, the “whole-cell filipin (z-score)” value in the assay with A431 [3] was -0.412; in the assay with HeLa MZ [4], -0.0517. In addition, the “filipin (z-score)” value in the assay on A431 [5] is -0.467; in the assay on HeLa MZ [6] it was -0.486.
As to `Nc1ccc(S(N)(=O)=O)cc1` [Sulfanilamide], the figures for the “LBPA endosome anti-LBPA integrated intensity (z-score)” value with A431 [1] and in the assay with HeLa MZ [2] were -0.59 and -0.84, respectively. The “whole-cell filipin (z-score)” value with A431 [3] is -0.27; in the assay with HeLa MZ [4] it was 0.397. Also, the “filipin (z-score)” value was -0.496 in the assay on A431 [5] and -0.373 in the assay with HeLa MZ [6].
`CC(C)NCC(O)c1ccc(O)c(O)c1` (single isomer, unassigned; (-)) [(-)-Isoproterenol hydrochloride]: the “LBPA endosome anti-LBPA integrated intensity (z-score)” value with A431 [1] was -0.173; in the assay on HeLa MZ [2], -0.052. In addition, the “whole-cell filipin (z-score)” value in the assay with A431 [3] is 0.672; in the assay with HeLa MZ [4], -0.415. The “filipin (z-score)” value in the assay on A431 [5] was -0.458; with HeLa MZ [6], -0.467.
As to `Cc1oncc1C(=O)Nc1ccc(C(F)(F)F)cc1` [Leflunomide], the “LBPA endosome anti-LBPA integrated intensity (z-score)” value with A431 [1] was -0.572; with HeLa MZ [2], -0.48. Further, the “whole-cell filipin (z-score)” value in the assay on A431 [3] is -0.143; in the assay on HeLa MZ [4], -0.573. The “filipin (z-score)” value with A431 [5] is -0.693; in the assay with HeLa MZ [6] it was -0.555.
In the case of `CNCC(O)c1ccc(O)c(O)c1` (stereo not drawn) [Racepinephrine HCl], the “LBPA endosome anti-LBPA integrated intensity (z-score)” value was -0.253 in the assay with A431 [1] and -0.0976 with HeLa MZ [2]. Further, the entries for the “whole-cell filipin (z-score)” value with A431 [3] and with HeLa MZ [4] were 0.725 and 0.18, respectively. The “filipin (z-score)” value in the assay on A431 [5] is -0.509; in the assay with HeLa MZ [6] it was -0.366.
With `CN(C)CCOC(=O)COc1ccc(Cl)cc1` [Meclofenoxate hydrochloride], the “LBPA endosome anti-LBPA integrated intensity (z-score)” value with A431 [1] is -0.454; with HeLa MZ [2] it was -0.858. The “whole-cell filipin (z-score)” value was -0.411 with A431 [3] and -0.563 in the assay on HeLa MZ [4]. Moreover, the “filipin (z-score)” value in the assay on A431 [5] was -0.417; in the assay with HeLa MZ [6] it was -0.533.
For `N=C(N)N1CCc2ccccc2C1` [Debrisoquin sulfate], the entries for the “LBPA endosome anti-LBPA integrated intensity (z-score)” value in the assay with A431 [1] and in the assay on HeLa MZ [2] were -0.566 and -0.193, respectively. In addition, the entries for the “whole-cell filipin (z-score)” value in the assay on A431 [3] and in the assay with HeLa MZ [4] were -0.719 and -0.695, respectively. Besides, the “filipin (z-score)” value was -0.556 in the assay on A431 [5] and -0.606 in the assay on HeLa MZ [6].
`CSc1ccc2c(c1)N(CCC1CCCCN1C)c1ccccc1S2` (stereo not drawn) [Thioridazine hydrochloride]: the “LBPA endosome anti-LBPA integrated intensity (z-score)” value in the assay on A431 [1] amounted to 1.04; with HeLa MZ [2], 0.375. For the same compound, the “whole-cell filipin (z-score)” value is -0.796 in the assay with A431 [3] and -0.81 in the assay on HeLa MZ [4]. The “filipin (z-score)” value with A431 [5] amounted to 1.25; in the assay on HeLa MZ [6], 1.45.
`CN(C(=O)CN(CCO)CC(=O)N(C)C(C)(C)Cc1ccccc1)C(C)(C)Cc1ccccc1` [Oxethazaine]: the “LBPA endosome anti-LBPA integrated intensity (z-score)” value with A431 [1] worked out at 1.71; with HeLa MZ [2] it was 0.996. The results for the “whole-cell filipin (z-score)” value in the assay on A431 [3] and in the assay with HeLa MZ [4] were 1.26 and 0.298, respectively. The figures for the “filipin (z-score)” value in the assay on A431 [5] and in the assay with HeLa MZ [6] were 1.53 and 2.17, respectively.
For `Cc1nnc(SCC2=C(C(=O)O)N3C(=O)[C@@H](NC(=O)Cn4cnnn4)[C@H]3SC2)s1` [Cefazolin sodium salt], the results for the “LBPA endosome anti-LBPA integrated intensity (z-score)” value in the assay with A431 [1] and with HeLa MZ [2] were -0.481 and -0.611, respectively. Besides, the entries for the “whole-cell filipin (z-score)” value in the assay with A431 [3] and with HeLa MZ [4] were -0.424 and -0.218, respectively. The “filipin (z-score)” value in the assay on A431 [5] was -0.384; in the assay on HeLa MZ [6], -0.417.
Regarding `CC1(C)S[C@@H]2[C@H](NC(=O)[C@H](C(=O)O)c3ccsc3)C(=O)N2[C@H]1C(=O)O` [Ticarcillin sodium], the “LBPA endosome anti-LBPA integrated intensity (z-score)” value in the assay with A431 [1] was -0.466; in the assay on HeLa MZ [2], -0.401. Besides, the “whole-cell filipin (z-score)” value in the assay with A431 [3] is -0.165; with HeLa MZ [4] it was -0.157. Also, the figures for the “filipin (z-score)” value in the assay on A431 [5] and in the assay with HeLa MZ [6] were -0.403 and -0.501, respectively.

(Values after the supplement of paper PMC6607015.)
